# HTT ATP protect = protects HTT-Q103 PC12 cells, measured by ATP. hit rate 0.14% among 230,000. Potency, µM (series often up to 56.4 µM), usual class: activators. AID 1471. PC12 HTT-Q103 induced, cytoprotection, ATP luminescence, 40 h; also: nearly all actives have a fitted effect of over 45% in size
#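 Rat PC12, Q103 Htt exon1-GFP fusion, ecdysone promoter; tebufenozide inducer 100 nM final; compound titration; qHTS, 1500 cells/well; ATPlite luminescent read.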
# IMPase cell inh = membrane-permeable compound that blocks inositol monophosphatase; inhibition (IP1 accumulation), % at 46.1 µM; 120,000 tested, under 10 active; CHO-M1 cells, IP1 accumulation, HTRF TR-FRET ratio; AID 901; active = well fitted curve in the direction sought with a large enough effect in the signal ratio, not every such curve was filed as active; inconclusive = small, poorly fitted or top-dose-only effect, or a change in a side signal; inactive = no such curve, though single readings can be large or run the other way; the % refers to the signal ratio;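 also: cells stimulated with carbachol in lithium chloride buffer; higher means more IMPase inhibition seen as more IP1 and lower FRET ratio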
# Target sequence (P97697 whole entry, looked up): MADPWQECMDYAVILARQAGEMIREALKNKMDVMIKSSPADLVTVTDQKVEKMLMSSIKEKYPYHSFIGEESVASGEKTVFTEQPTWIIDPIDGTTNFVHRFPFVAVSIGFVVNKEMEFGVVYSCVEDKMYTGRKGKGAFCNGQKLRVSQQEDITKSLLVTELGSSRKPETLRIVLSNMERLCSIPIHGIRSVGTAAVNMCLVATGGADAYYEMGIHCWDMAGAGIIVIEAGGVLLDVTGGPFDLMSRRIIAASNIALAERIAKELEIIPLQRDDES
#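 Measured: the HTRF emission ratio (665/620 nm) plus the 620 nm donor channel, each fitted to the Hill equation to give AC50. Cells were CHO-M1 given compounds up to 46 uM and a 30 min carbachol stimulation at 37C.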
# IMPase Li cell = cell-permeable IMPase inhibitors with lithium potentiation; CHO-M1 cells, IP1 TR-FRET (IP-One), carbachol + lithium; Potency, µM (titrated, usually from 59.4 µM), hits mostly inhibitors; hit rate 0.35% among 210,000;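 also: IP1 builds up when IMPase is blocked and the TR-FRET signal falls; nearly all actives have a fitted effect of over 50% in size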
#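 Steps: plate 2000 CHO-M1 cells per well and culture 16–30 h; add compound and lithium; incubate 30 min, 37C; add d2-IP1 tracer and Eu cryptate anti-IP1 antibody in lysis buffer; read after 10 min at room temperature.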
# HTT aggregate = reduces HttQ103-GFP aggregates in PC12 cells; AID 1688; hit rate 1.1% among 220,000; Potency, µM (top dose mostly 46.1 µM), most hits filed as inhibitors; PC12 HttQ103-GFP aggregates, Acumen cytometry, 40 h; also: nearly all actives have a fitted effect of over 60% in size
#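 Ecdysone-promoter PC12 model expressing HTT exon 1 Q103 fused to GFP, induced by tebufenozide at 100 nM final. Compounds titrated; aggregates sized 1–25 µm scored on a 488 nm laser cytometer.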
# HPGD block = inhibitors of human 15-hydroxyprostaglandin dehydrogenase (HPGD); AID 894; P15428; purified HPGD, NADH fluorescence kinetic, PGE2 substrate; Potency, µM, actives largely listed as inhibitors; hit rate 4.3% among 150,000; active = well fitted inhibition curve with a large enough effect, not every such curve was filed as active; inconclusive = small, poorly fitted or top-dose-only effect, or another doubt; inactive = no such curve, though single readings can be large or run the other way
#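 NADH formation kinetics: reaction with 30 uM PGE2 and 1 mM NAD+ (final), 20 nM enzyme, Tris-HCl pH 8 with Tween 20, after 15 min compound preincubation at room temperature. Fluorescence change, last versus first of five reads.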
# ALDH1A1 block = inhibitors of human aldehyde dehydrogenase 1A1. Potency, µM (titrated, usually from 75.3 µM), most hits filed as inhibitors. hit rate 7.3% among 220,000. Purified ALDH1A1, NADH fluorescence, propionaldehyde substrate; active = well fitted inhibition curve with a large enough effect, not every such curve was filed as active; inconclusive = small, poorly fitted or top-dose-only effect, or another doubt; inactive = no such curve, though single readings can be large or run the other way
# Target sequence (P00352 whole entry, looked up): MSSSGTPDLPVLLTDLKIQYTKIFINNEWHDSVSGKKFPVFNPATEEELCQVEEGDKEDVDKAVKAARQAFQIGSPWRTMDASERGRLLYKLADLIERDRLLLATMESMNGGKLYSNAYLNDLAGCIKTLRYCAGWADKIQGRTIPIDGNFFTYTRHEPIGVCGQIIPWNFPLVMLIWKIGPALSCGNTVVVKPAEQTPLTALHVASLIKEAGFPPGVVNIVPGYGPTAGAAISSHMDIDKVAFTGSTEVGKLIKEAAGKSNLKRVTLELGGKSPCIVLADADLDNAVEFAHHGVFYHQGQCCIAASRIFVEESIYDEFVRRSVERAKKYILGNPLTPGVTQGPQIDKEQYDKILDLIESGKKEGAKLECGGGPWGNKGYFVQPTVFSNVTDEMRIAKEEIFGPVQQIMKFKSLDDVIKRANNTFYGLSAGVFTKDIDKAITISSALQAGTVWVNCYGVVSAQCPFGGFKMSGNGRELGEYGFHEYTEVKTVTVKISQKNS
# Hits are given with their value; – = inactive; ? = inconclusive; · = no result shown; [ ] = another dose, or the depositor's remark. The list is not random: actives were taken first. Their share in the collection is about 9.4%. Unless noted, calls follow the shape of the dose curve; as a rule, active = well fitted curve in the direction sought with a large enough effect; inconclusive = small, poorly fitted or top-dose-only effect, or another doubt; inactive = no such curve, though single readings can be large; an effect the other way counts as inactive or inconclusive.
SMILES,HTT ATP protect,IMPase cell inh,IMPase Li cell,HTT aggregate,HPGD block,ALDH1A1 block
COc1cc(/C=C2\SC(=O)N(Cc3ccc(Cl)cc3)C2=O)cc([N+](=O)[O-])c1O,–[1.9 µM],·,–,–[9.22 µM],·,2.5µM
Cc1occc1C(=O)N/N=C/C=C/c1ccccc1[N+](=O)[O-],–,·,–,–,·,–
O=C(NCc1ccc2c(c1)OCO2)c1nn(-c2ccccc2)c(=O)c2ccccc12,–[10 µM],–,–,–,–,5.6µM
CC(C)CCOc1cccc(C2c3c(oc4ccccc4c3=O)C(=O)N2CCCN2CCOCC2)c1 (centres undefined),–,·,·,·,·,·
O=C(Nc1ccc(F)cc1)Nc1ccccc1F,–,·,–,?,·,–
CC(C)C12CN3CC(C(C)C)(CN(C1)C3c1ccc3c(c1)OCO3)C2=O (centres undefined),–[1.9 µM],–,–,–,–,7.94µM
O=C(CN(CCc1ccccc1)C(=O)CN1C(=O)COc2ccccc21)NCc1ccco1,–[10 µM],–,–,–,–,8.9µM
Cn1c(-c2cc(Br)ccc2O)n[nH]c1=S,–,–,–,–,14µM,–
O=C(N/N=C/C=C/c1ccccc1[N+](=O)[O-])c1cc(-c2cccnc2)nc2ccccc12,–[10 µM],–,–,–,–,14.1µM
Cc1cc(C(=O)CN2C(=O)CN(C)C2=O)c(C)n1-c1cccc(S(=O)(=O)N2CCOCC2)c1,?,·,–,–,·,?
CC(C)OC(=O)CSc1nnc(-c2ccc(C(C)(C)C)cc2)n1N,–[10 µM],–,–,–,18µM,18µM
O=C(CSc1nnc(-c2ccc(Cl)cc2)n1Cc1ccco1)Nc1ccc2c(c1)OCCO2,–,–,–,–,25µM,5µM
CCOC(=O)c1c(C)nc(C)c(C(=O)OCC)c1-c1ccc(O)c(OC)c1,–,·,–,–,·,15.8µM
CCc1c(C)sc(NC(=O)CSc2nc3c(c(C(F)(F)F)n2)CCc2ccccc2-3)c1C#N,–[10 µM],–[1.84 µM],?,–,22µM,22µM
COc1cc(/C=C(\NC(C)=O)C(=O)Nc2cccc(O)c2)ccc1OC(C)=O,·,·,–,–,–,0.089µM
CC(C)OC(=O)C(C)Nc1n[nH]c(=S)[nH]c1=O (centres undefined),·,·,?,·,·,–
C/C(=C\c1ccccc1)C(=O)N1CCN(c2cccc(C(F)(F)F)c2)CC1,–[10 µM],·,–,–,25µM,–
Cc1ccc(NC(=O)c2ccc(=O)[nH]c2)cc1S(=O)(=O)N1CCCCC1,–[10 µM],·,·,–[9.22 µM],·,·
O=C1CC(N2CCC(O)CC2)C(=O)N1c1ccc(Br)cc1 (centres undefined),–,–,–,–,–,22µM
COc1ccc(-c2[nH]c(-c3ccc(C)cc3)nc2SCC(=O)NCC2CCCO2)cc1 (centres undefined),·,–,·,·,·,·
O=C(c1cc2nc(-c3cccs3)cc(C(F)(F)Cl)n2n1)N1CCCc2ccccc21,–[10 µM],–,–,?,?,–
Cc1ccccc1-c1n[nH]c(=S)o1,–,?,10µM,–,–,?
CCNc1ccc(S(=O)(=O)N(C)C)cc1NCC(=O)Nc1ccccc1Cl,·,·,–,–,·,8.9µM
COc1ccc(Cl)cc1NC(=S)NNC(=O)C1(C)CC1(Cl)Cl (centres undefined),–[10 µM],·,–,–[9.22 µM],·,28µM
Oc1ccc(-c2csc(-c3cccnc3)n2)cc1O,–[10 µM],·,·,–[9.22 µM],·,·
SMILES,HTT ATP protect,IMPase cell inh,IMPase Li cell,HTT aggregate,HPGD block,ALDH1A1 block
C=CCn1c(-c2ccc(Cl)cc2)c[nH]c1=S,–[10 µM],–,–,–[9.22 µM],11.2µM,1.41µM
O=C(c1ccc([N+](=O)[O-])cc1)N1CCc2ccccc2C1,·,·,–,–,28µM,–
CC(=NCC1CCNCC1)C1=C(O)CC(C)(C)CC1=O,–,–,–,–,–,–
COc1ccccc1NC(=O)CCN1CCC(C(N)=O)CC1,·,–,·,·,·,·
COCCCn1c(SCC(=O)Nc2cccc(C(=O)OC)c2)nnc1-c1ccncc1,–[10 µM],–,·,–,·,–
CCN1CCCC1CN(Cc1cc2ccc(C)cc2[nH]c1=O)C(=S)Nc1ccccc1OC (centres undefined),–[10 µM],·,–,–,–,–
COc1ccc(C2=CC(c3cc(OC)c(OC)c(OC)c3)NC(=S)N2)cc1 (centres undefined),–,–,–,–,–,–
Cn1c(SCC(=O)N2CCN(c3ccccc3)CC2)nnc1-c1ccccc1,–,–,–,–,–,7.94µM
Cc1sc2nc(SCC(N)=O)n(-c3ccccc3)c(=O)c2c1C,–,·,–,–,·,17.8µM
C[C@@H]1CCCC(CC(=O)O)(CC(=O)O)C1,–[10 µM],·,–,·,–,–[13.5 µM]
O=C(CCN1C(=O)C2CCCCC2C1=O)Nc1nc(-c2ccc(F)c(F)c2)cs1 (centres undefined),–,·,–,–,·,?
CCc1ccc(S(=O)(=O)N(C(=O)Oc2ccccc2)c2ccc3oc(C)c(C(=O)OC)c3c2)cc1,·,–,·,·,·,·
O=c1[nH]c(C2CCN(S(=O)(=O)c3ccccc3)CC2)nc2c1nnn2Cc1ccccc1,–[10 µM],·,–,–[9.22 µM],·,?
Cc1ccc(OCc2nc3ccccc3n2CC(C)C)cc1,·,–,·,·,·,·
O=C(Nc1ccc(O)c2c(=O)cc(-c3ccccc3Cl)oc12)c1ccccc1Cl,·,·,–,–,–,–
Cc1cc(C(=O)CCl)c(C)n1-c1cccc(S(=O)(=O)N2CCOCC2)c1,–,·,–,?,·,0.18µM
CCOc1ccc(NS(=O)(=O)c2ccc(N)cc2)cc1,–,–,–,–,–,–
Cc1cc([N+](=O)[O-])cnc1NC(C)c1ccccc1 (centres undefined),–,–,–,?,–,22µM
CN1CCN(c2ncc3nc(-c4cn(C)c5ccccc45)c(=O)n(-c4ccccc4)c3n2)CC1,–,·,–,·,·,?
COc1cc(NC(=S)NC(=O)c2ccccc2F)ccc1NC(=O)c1ccco1,–[0.074 µM],·,–,–,–,32µM
S=C(NNc1ccnc2cc(Cl)ccc12)Nc1ccccc1Cl,·,·,–,–,25.1µM,?
O=C(c1cc2ccccc2oc1=O)N(c1ccccc1)C1C=CS(=O)(=O)C1 (centres undefined),–[10 µM],–,–,–,–,–
CCOC(=O)C1=C(N)OC2=C(C(=O)CC(C)(C)C2)C1c1cccnc1 (centres undefined),–,–,–,–,–,–
COc1ccc(-n2c(C)cc(C(=O)NC3CCCCC3)c2C)cc1,–,–,–,–,1.1µM,7.9µM
Cc1ccc(N2C(=N)SCC2=O)cc1Cl,–[10 µM],·,–,–,14µM,?
CCS(=O)(=O)n1nc(-c2ccco2)nc1SC,–[10 µM],?,–,–,8.91µM,22.4µM
Cc1cccnc1Sc1c([N+](=O)[O-])ncn1C,–,–,–,–,–,15.8µM
